Screening results from PubChem.
Rows were chosen to be rich in hits. Some 5.3% of all compounds tested hit in one or more screens of this group.
M18AAP inhibitor: PfM18AAP inhibitors, malaria aminopeptidase, primary screen, biochemical, QFRET, recombinant enzyme; inhibition, % at 7.35 µM; M18 aspartyl aminopeptidase (Plasmodium falciparum 3D7); H-Glu-NHMec fluorogenic cleavage; actives 1.2% (n = 290,000);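 active = inhibition above the campaign mean inhibition over all tested compounds plus 3 SD, cut at about 28% in these data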
Mot1-301 SUMO: yeast Mot1-301 growth rescue at high temperature, primary screen, SUMOylation pathway inhibitor project, S. cerevisiae, ATP luminescence, 38.5C; growth rescue, % at 18.8 µM; AID 2716, 2010; actives 1% (n = 320,000); S. cerevisiae Mot1-301 growth rescue; percent above DMSO median, 100 means doubled;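 active = every valid replicate shows activation above 250% relative to neutral control wells; inactive = the rest, any valid replicate at or below 250%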
ALR H2O2 inh: inhibitors of human ALR sulfhydryl oxidase, primary screen, biochemical, H2O2 detection, HRP-luminol luminescence, single point. purified ALR, DTT oxidation. inhibition, % (concentration not given with the values). FAD-linked sulfhydryl oxidase ALR (Homo sapiens), P55789. actives 3.8% (n = 290,000). AID 485317, 2010;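 active = mean replicate inhibition above about 79%, with every replicate also reaching it, limit read from the data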
Target sequence (P55789 whole entry, looked up): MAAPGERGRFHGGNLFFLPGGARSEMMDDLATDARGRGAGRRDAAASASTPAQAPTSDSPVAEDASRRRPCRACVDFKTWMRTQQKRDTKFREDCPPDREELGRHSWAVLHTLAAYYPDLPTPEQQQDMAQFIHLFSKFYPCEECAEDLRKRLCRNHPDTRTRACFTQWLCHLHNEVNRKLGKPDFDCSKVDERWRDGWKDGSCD
HIF activator: HIF pathway transcriptional activators, primary screen, cell-based, U2OS HRE-luciferase, luminescence; U2OS HRE-luciferase reporter; normalized: DMSO 0%, desferrioxamine 100%; actives 0.32% (n = 300,000); activation, % at 7.5 µM (by protocol);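 active = mean activation of at least 10% of the iron chelator positive control signal, with at least half of replicates also reaching 10%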
A number is an active result; 0 = inactive; - = no result shown; + = active, no number.

SMILES	M18AAP inhibitor	Mot1-301 SUMO	ALR H2O2 inh	HIF activator
CCOC(=O)C1CCCN(c2c(NCCCN(CC)c3ccccc3)c(=O)c2=O)C1 (configuration not stated)	0	0	98	0
C/C(C/C(C)=C1/SC(=S)NC1=O)=C1\SC(=S)NC1=O	29	-	-	-
Nc1ccc(OCCc2ccccc2)cc1	0	0	0	0
CCC(=O)N(CCc1ccccc1)Cc1cc2cccc(C)c2[nH]c1=O	0	0	0	0
Clc1ccc(/C=N/N2CCCCC2)cc1	0	0	0	0
Cc1ccc2nc(-c3ccccc3NC(=O)CCC(=O)O)c(=O)[nH]c2c1	0	0	0	24
c1ccc(CSc2cc3ccccc3[nH]2)cc1	-	0	0	0
CC(C(=O)N1CCc2ccccc21)N1CCN(S(=O)(=O)c2cccc(C(F)(F)F)c2)CC1 (configuration not stated)	-	0	0	-
Cc1ccccc1N1C(=O)C2ON(c3ccccc3)C(c3ccco3)C2C1=O (configuration not stated)	0	0	0	0
CN=c1scc(C)n1/N=C/c1cc(Br)c(O)c(Br)c1	0	0	-	0
CCOC(=O)C1CCN(C(=O)CSCc2nc(-c3ccc(OCC)cc3)oc2C)CC1	0	0	99	0
Cc1ccc(S(=O)(=O)c2nc(-c3cccs3)oc2N2CCC(C(N)=O)CC2)cc1	-	0	-	-
N#C/C(=C\c1ccc([N+](=O)[O-])o1)c1nc2ccccc2[nH]1	0	357	0	0
Cc1ccc(S(=O)(=O)CCC(=O)NCc2ccccc2)cc1	0	0	0	0
COc1ccc(-c2oc3c(OC)c(OC)c(OC)c(O)c3c(=O)c2OC)cc1OC	0	+	0	0
O=C(Nc1ccccc1)C1Cc2ccccc2CN1C(=O)c1ccco1 (configuration not stated)	0	0	97.3	0
CCCc1cc(=O)n2[nH]c(C)c(-c3ccccc3)c2n1	0	0	0	0
O=C(CC1C(=O)NCCN1CC1CCCCC1)NCCc1ccc(F)cc1 (configuration not stated)	0	0	-	0
C/C(=N/Nc1ccccc1[N+](=O)[O-])c1ccc([N+](=O)[O-])cc1	0	0	0	0
O=C(/C=C/c1ccc(O)c(O)c1)OCCc1ccccc1	-	0	98	0
O=[N+]([O-])c1ccc(CSC2=NCCN2)cc1	0	0	99.1	0
CCOc1ccccc1N1CSC2=C(C#N)C(c3c(OC)ccc4ccccc34)CC(=O)N2C1 (configuration not stated)	37	0	0	0
COc1ccc(N2CCN(c3nc4ccc(C)cn4c(=O)c3C=O)CC2)cc1	0	0	80.9	0
CNCc1ccccc1Sc1cc(O)ccc1O	0	0	82	-
CC(=O)Nc1ccc(S(=O)(=O)NNC(=O)COc2cccc(C)c2)cc1	0	0	0	0
SMILES	M18AAP inhibitor	Mot1-301 SUMO	ALR H2O2 inh	HIF activator
Cc1n[nH]c(=S)n1-c1ccccc1	0	0	0	0
O=[N+]([O-])c1ccc(/C=N/n2cnc3ccccc32)s1	0	378	0	0
Oc1ccccc1C(=S)N1CCN(C(=S)c2ccccc2O)CC1	29	0	0	0
CCc1cc(C(=O)NNC(=O)CCN2CCN(c3ccccc3)CC2)sc1C	0	0	0	0
COc1ccc2cc(C(=O)N3CCCC(Nc4ccc(F)cc4)C3)n(C)c2c1 (configuration not stated)	0	0	0	0
COC(=O)c1ccc(OC(=O)c2ccc(OC)cc2)c(OC)c1	0	0	-	0
CS(=O)(=O)O/N=C1\CCCCC1c1ccc([N+](=O)[O-])cc1[N+](=O)[O-] (configuration not stated)	0	0	0	0
CN(Cc1n[nH]c(=S)n1C)S(=O)(=O)c1ccccc1	0	0	85	0
O=C(NNc1ccccn1)C(=O)NNS(=O)(=O)c1ccc(Cl)cc1	0	0	99	0
Cc1cc(C)c(C)c(S(=O)(=O)N2C(=S)NC(=O)C2C(C)C)c1C (configuration not stated)	0	0	96.3	0
Cc1cc(SCC(=O)NC(=O)NCc2ccco2)nc2c(C)cccc12	0	0	0	0
Cc1cccc(N2CCN(C(=S)c3ccccc3)CC2)c1	0	0	0	0
CS(=O)(=O)N1CCN(C(=O)CCC2CCCC2)CC1	0	332.4	0	0
Oc1ccc(-c2cnc3ccccc3n2)cc1	-	0	98	0
C/C(=N\NC(=O)OC(C)(C)C)c1cccc([N+](=O)[O-])c1	0	0	0	0
N#CC1=C(N)N=C(SCc2ccccc2)C(C(N)=O)C12CCCCC2 (configuration not stated)	0	0	0	0
CC(=O)c1ccc(N2C(=NC(=O)C3CCCCC3)SC3CS(=O)(=O)CC32)cc1 (configuration not stated)	0	0	0	0
COc1cccc(-c2nc(CS(=O)(=O)CC(=O)NCCCOC(C)C)c(C)o2)c1	0	0	93.9	0
Nc1cccc2cc(-c3ccccc3)oc12	-	0	0	-
O=C(Nc1ccccc1)c1ccc2ccccc2n1	0	0	0	0
COc1ccc(/C=C/c2nc3ccccc3n2Cc2ccc(OC)c(OC)c2)cc1	0	353	0	0
O=C(Nc1cccnc1)c1ccccc1O	0	0	0	0
O=C(NNc1ccccc1)C(=O)NNS(=O)(=O)c1ccc([N+](=O)[O-])cc1	0	368	98	0
CCOC(=O)c1c(S(=O)(=O)N2CCCC2)c(C)n(C)c1C	0	0	0	47.6
O=C(NNc1ncnc2c1cnn2-c1cccc(Cl)c1)c1ccco1	0	0	0	0
SMILES	M18AAP inhibitor	Mot1-301 SUMO	ALR H2O2 inh	HIF activator
Cc1cc(=O)[nH]c(SCC(=O)Nc2ccc(Br)cc2)c1C#N	0	0	99	0
Nc1ccc(OCc2ccccc2)cc1	0	0	97	-
COc1ccc(NC(=O)CN2C(=O)CSc3ncccc32)cc1	0	0	0	0
Clc1cccc(/C=N/Nc2ncnc3ccccc23)c1	0	0	0	0
Nc1cccc(C(=O)Nc2ccc(N)cc2Cl)c1	0	0	99	0
O=C(CCN1CCC(c2ccccc2)C1)c1ccccc1 (configuration not stated)	0	0	0	0
COc1cc(/C=C2\C(=N)N3N=C(S(C)(=O)=O)SC3=NC2=O)ccc1OS(=O)(=O)c1ccccc1	0	0	90.7	0
O=C(Nc1cccnc1)c1cccnc1Cl	0	339	-	0
Cc1noc(C)c1C(=O)N1CCCC(Nc2ccc(C(C)C)cc2)C1 (configuration not stated)	0	0	98.1	0
COc1cccc(/C=N\NC(=O)c2ccc(Cn3cc(Br)c([N+](=O)[O-])n3)o2)c1O	0	0	0	18
Cc1ncsc1CCC(=O)N1CCCC(Nc2ccc(F)c(F)c2)C1 (configuration not stated)	0	0	0	0
NC(=O)COc1ccccc1C(=O)O	0	0	87	0
NCCCC[C@@H]1NC(=O)[C@H](CCC(=O)O)NC(=O)c2cc([N+](=O)[O-])cc(I)c2OCC[C@@H](C(N)=O)NC1=O	0	0	0	-
Cc1ccc(C(=O)NC(=S)NNC(=O)c2ccccc2[N+](=O)[O-])cc1	0	0	99	-
CCN(CC)CCNC(=O)Cn1nc(-c2ccccc2)c2ccccc2c1=O	0	0	0	0
